Data: PubChem BioAssay (NCI)
About 83,000 compounds went through this panel and 20% of them were active in at least one assay; those are over-represented in the sample as a whole.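 Single-dose data. Exposure time 48 hours. Values below 10 considered active.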 A number with no mark means an inactive call. The source made the active and inactive calls.

What was measured:
Test in all cases: NCI-60 one-dose screen, 48 h (100 = growth as untreated, 0 = no growth, -100 = all killed)
Settings in all cases: 10 µM unless noted
T-47D breast = system: T-47D breast
MDA-MB-435 melanoma = system: MDA-MB-435 melanoma
MCF7 breast = system: MCF7 breast
HCT-116 colon = system: HCT-116 colon
HCC-2998 colon = system: HCC-2998 colon
KM12 colon = system: KM12 colon
MDA-MB-468 breast = system: MDA-MB-468 breast
SW-620 colon = system: SW-620 colon

## COc1ccc(-c2nnc3ccc(N/N=C/c4ccc(C)cc4)nn23)cc1
T-47D breast
  growth: 76%
MDA-MB-435 melanoma
  growth: 64.7%
MCF7 breast
  growth: 57.2%
HCT-116 colon
  growth: 78.8%
HCC-2998 colon
  growth: 79.1%
KM12 colon
  growth: 68.1%
MDA-MB-468 breast
  growth: 89.4%

## CN1CCN(c2ccc(C(=O)/C=C/c3cc(C(F)(F)F)cc(C(F)(F)F)c3)cc2)CC1
T-47D breast
  growth: -68.7% (active)
MDA-MB-435 melanoma
  growth: -60.8% (active)
SW-620 colon
  growth: -44.8% (active)
MCF7 breast
  growth: -82.3% (active)
HCT-116 colon
  growth: -87.4% (active)
HCC-2998 colon
  growth: -91% (active)
KM12 colon
  growth: -56.8% (active)
MDA-MB-468 breast
  growth: -69.3% (active)

## COc1ccc(C(=O)/C=C/c2cccc(Br)c2)cc1S(N)(=O)=O
T-47D breast
  growth: -71.4% (active)
SW-620 colon
  growth: -19.8% (active)
MCF7 breast
  growth: -77.2% (active)
HCT-116 colon
  growth: -99.2% (active)
HCC-2998 colon
  growth: -92.8% (active)
KM12 colon
  growth: -62.8% (active)
MDA-MB-468 breast
  growth: -53.9% (active)

## COc1ccc(C(=O)/C=C/c2ccccc2Cl)cc1S(N)(=O)=O
T-47D breast
  growth: 106%
SW-620 colon
  growth: 107%
MCF7 breast
  growth: 96.2%
HCT-116 colon
  growth: 106%
HCC-2998 colon
  growth: 114%
KM12 colon
  growth: 111%
MDA-MB-468 breast
  growth: 109%

## O=C(NNc1nc2cc(F)ccc2n2c(C(=O)N3CCN(C4CC4)CC3)ccc12)c1ncccn1
T-47D breast
  growth: 27.3%
MDA-MB-435 melanoma
  growth: 41.2%
SW-620 colon
  growth: 34.6%
MCF7 breast
  growth: 15.3%
HCT-116 colon
  growth: 20.5%
HCC-2998 colon
  growth: 63.8%
KM12 colon
  growth: 35.7%
MDA-MB-468 breast
  growth: 14.1%

## COc1ccc(C(=O)Nc2n[nH]c(Nc3ccccc3)c2C#N)cc1
T-47D breast
  growth: 113%
MDA-MB-435 melanoma
  growth: 118%
SW-620 colon
  growth: 102%
MCF7 breast
  growth: 94.8%
HCT-116 colon
  growth: 105%
HCC-2998 colon
  growth: 120%
KM12 colon
  growth: 112%
MDA-MB-468 breast
  growth: 112%

## O=C1N/C(=N\c2nccs2)S/C1=C\C=C/c1ccccc1
T-47D breast
  growth: 32.7%
MDA-MB-435 melanoma
  growth: 44.5%
SW-620 colon
  growth: 41%
MCF7 breast
  growth: 16.1%
HCC-2998 colon
  growth: 75.7%
KM12 colon
  growth: 38%
MDA-MB-468 breast
  growth: 44.2%

## COc1ccc(C(=O)/C=C/c2cccc(Cl)c2)cc1S(N)(=O)=O
T-47D breast
  growth: -53.8% (active)
MDA-MB-435 melanoma
  growth: 14%
SW-620 colon
  growth: -19.9% (active)
MCF7 breast
  growth: -67% (active)
HCC-2998 colon
  growth: 1.16% (active)
KM12 colon
  growth: -57.9% (active)
MDA-MB-468 breast
  growth: -53.8% (active)

## COc1cc(OC)cc(-c2cc3ccc(N(C)C)cc3c(=O)[nH]2)c1
T-47D breast
  growth: 82%
SW-620 colon
  growth: 33.8%
MCF7 breast
  growth: 22.5%
HCT-116 colon
  growth: 8.72% (active)
HCC-2998 colon
  growth: 40.7%
KM12 colon
  growth: 16.7%
MDA-MB-468 breast
  growth: 40.2%

## O=C(NNc1nc2cc(F)ccc2n2c(CN3CC4CNCC4C3)ccc12)c1ccncn1 (centres undefined)
T-47D breast
  growth: 12.4%
MDA-MB-435 melanoma
  growth: 32.1%
SW-620 colon
  growth: 31.3%
MCF7 breast
  growth: 14.7%
HCT-116 colon
  growth: 14.7%
HCC-2998 colon
  growth: 56.7%
KM12 colon
  growth: 27.9%
MDA-MB-468 breast
  growth: -3.86% (active)

## COc1ccc(NC(=O)Cn2c(/C=C/c3cccc([N+](=O)[O-])c3)nc3ccccc3c2=O)cc1
T-47D breast
  growth: 69.2%
SW-620 colon
  growth: 92.6%
MCF7 breast
  growth: 46.8%
HCT-116 colon
  growth: 55.4%
HCC-2998 colon
  growth: 112%
KM12 colon
  growth: 77.5%
MDA-MB-468 breast
  growth: 83.6%

## O=C(Nc1ccc(C(F)(F)F)cc1)Nc1ccc2oc(=O)ccc2c1
T-47D breast
  growth: 19%
MDA-MB-435 melanoma
  growth: 24.1%
SW-620 colon
  growth: 31.2%
MCF7 breast
  growth: 2.63% (active)
HCT-116 colon
  growth: 8.31% (active)
HCC-2998 colon
  growth: 32.5%
KM12 colon
  growth: 16%
MDA-MB-468 breast
  growth: 5% (active)
